The values that follow come from PubChem BioAssay.

Molecules are shown by their SMILES. Records with an inconclusive call do not appear. Calls of active or inactive are those of the source. Rule as the data show it, unless noted: active = percent of DMSO control GFP below about 86%; inactive = the rest, inconclusive results apart.

A short description of assay [1]: yeast TOR pathway RPL19A-GFP modulators, primary screen, cell-based, S. cerevisiae, multiplex flow cytometry (AID 1862).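 Also: lower values mimic rapamycin by blocking the RPL19A rise seen in DMSO cells.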 The conditions noted are these: S. cerevisiae RPL19A-GFP strain, flow cytometry fluorescence, 3 h; at 10 µM; stronger effect = lower value. A general note: Flow cytometry measures light scatter and fluorescence of single cells or particles in a stream.
Assay [2] in a line: modulators of MEP2-GFP levels in yeast, primary screen, S. cerevisiae, multiplex flow cytometry (AID 1867;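 active = GFP response, as percent of the DMSO control, above the screen-wide mean plus 3 SD, about 139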;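 also: median GFP channel fluorescence of barcode-gated MEP2-GFP cells measured by flow cytometry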). As to conditions: S. cerevisiae MEP2-GFP strain, 3 h, at 10 µM, stronger effect = higher value, 100% means same as DMSO wells.
Assay [3] is described as follows: modulators of CIT2-GFP expression in yeast, primary screen, S. cerevisiae, GFP fusion, multiplex flow cytometry (AID 1870;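 active = percent response above a set limit, the screen-wide mean plus 3 SD, cut at about 130% in these data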;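 also: barcoded CIT2-GFP strain pooled with four other GFP strains with rapamycin as positive control; median GFP fluorescence per well over plate mean of DMSO wells so 100% = DMSO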). As to conditions: 3 h, at 10 µM, stronger effect = higher value.
The nature of assay [4]: modulators of LAP4-GFP expression in yeast, primary screen, S. cerevisiae, multiplex flow cytometry (AID 1873;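 active = GFP signal, as percent of the solvent control, above the screen mean plus 3 SD, about 149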). As to conditions: 3 h, at 10 µM, stronger effect = higher value.
A short description of assay [5]: modulators of AGP1-GFP expression in yeast TOR pathway, primary screen, cell-based, multiplex flow cytometry, S. cerevisiae (AID 1887;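 active = GFP signal above the screen-wide mean plus 3 SD, that is over about 124.5% of the solvent control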;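 also: AGP1-GFP fusion strain of S. cerevisiae within a five-strain barcoded multiplex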). The conditions noted are these: 3 h, at 10 µM, stronger effect = higher value.
Assay [6] can be described thus: inhibitors of CD8+ T cell-vesicle binding, pilot screen, LFA-1/ICAM-1 modulator project, MLPCN validation set, flow cytometry (AID 2523;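 active = response below a set limit, under 55% cells CD8-positive and vesicle-bound, and CD8 cells' 90th-percentile brightness under 279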;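 as to vesicle binding response: mean PE anti-B7-1 fluorescence of CD8+ cells relative to row control; 100% = QL9-loaded vesicles with DMSO vehicle in the same plate row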). The conditions noted are these: 2C mouse CD8+ T cells, at 7 µM, stronger effect = lower value; double positive events: measured here: CD8+/vesicle+ event percentage.
Assay [7] has as its target Integrin beta-1 (Homo sapiens) + Integrin alpha-4 (Homo sapiens) (UniProt P13612+P05556). The assay is described as follows: inhibition of HUTS-21 binding to VLA-4, pilot screen, VLA-4 allosteric modulator project, U937 cells, HUTS-21 mAb, flow cytometry, validation set (AID 2674;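 active = inhibition above 50%, about 3 SD of the validation set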;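 also: antibody binding induced by the VLA-4 ligand LDV present at three times its Kd; 0% = LDV ligand with antibody and no compound and 100% = antibody without LDV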). The conditions noted are these: HUTS-21 LIBS mAb binding, at 6.7 µM, stronger effect = higher value, binding induced by LDV ligand.

A short description of assay [8]: superoxide lowering in aged yeast cells, pilot screen, validation compound set (AID 2706;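 active = superoxide response below 65% of plate, a cut near 3 SD across the whole screen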;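 also: yeast exposed to compound for one week at 30 degrees C before staining; 100% = mean of all compound wells on the same plate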). The conditions noted are these: S. cerevisiae aging, superoxide DHE fluorescence; at 10 µM, stronger effect = lower value.
Assay [9] concerns the target Beta-adrenergic receptor kinase 1 (Homo sapiens) (UniProt P25098). Put plainly: GRK2 binders displacing RNA aptamer, biochemical, validation, human GRK2, bead flow cytometry (AID 488806;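 active = aptamer binding inhibition above 30%, about 3 SD of noise from non-fluorescent compounds; inactive = inhibition at or below 30%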). The conditions noted are these: bead-bound GRK2, FAM-aptamer displacement, at 10 µM, stronger effect = higher value.
Assay [10] has as its target AP-2 complex subunit beta (Homo sapiens) (UniProt P63010). Put plainly: inhibitors of arrestin peptide binding to AP2, pilot screen, biochemical, validation set, GST-AP2 beads, flow cytometry (AID 504541;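 active = inhibition above 54%, about 3 SD of non-fluorescent compounds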;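 also: AP2 carries R879A mutation and is captured from E. coli lysate; bead-bound FITC arrestin peptide fluorescence measuring arrestin peptide binding to AP2; 0% = DMSO wells and 100% = excess unlabeled arrestin peptide control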). The conditions noted are these: FITC arrestin peptide, at 10 µM, stronger effect = higher value, AP2 beta2 appendage fragment, R879A mutant.
Assay [11] can be described thus: yeast V-ATPase proton transport modulators, S. cerevisiae, pHLuorin, HTS validation (AID 504600; in the data active = response above about 15%;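 also: plate controls were DMSO for no effect and reference compound for full effect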). The conditions noted are these: S. cerevisiae pHLuorin cytosolic pH, at 10 µM, stronger effect = higher value.
In assay [12] the test system is anti-desmoglein-3 scFv antibody binding to human DSG3. The assay is described as follows: inhibitors of anti-DSG3 scFv binding to DSG3, pilot screen, biochemical, validation compound set, bead-based, flow cytometry (AID 588368;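 active = binding below the plate cutoff, the plate median minus 3 SD, with a reading above zero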;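 also: signal is the median channel fluorescence of bead-bound GFP antibody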). The conditions noted are these: Protein G beads, DSG3-Fc, scFv-GFP binding, at 10 µM, stronger effect = lower value.
Assay [13] is described as follows: inhibitors of fungal efflux pumps CDR1, CDR2, MDR1, pilot screen, validation compound set, multiplex, phenotypic (AID 588506;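 active = efflux inhibition above 0.42, the validation set average plus 4 SD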;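 also: Nile Red retained in cells so higher fluorescence means more efflux inhibition; 0 = negative control wells and 1 = enniatin B 25 µM full block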). As to conditions: S. cerevisiae pump-expressing triplex, Nile Red efflux flow cytometry; at 10 µM; stronger effect = higher value; the pumps come from Candida albicans.
The target of assay [14] is ATP-binding cassette sub-family B member 6 (Homo sapiens) (UniProt Q9NP58). Put plainly: ABCB6 transporter inhibitors, pilot screen, K562-ABCB6 cells, flow cytometry, validation set (AID 588550;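 active = inhibition above the screen-wide mean plus 3 SD, about 51%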;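 also: 0% = DMSO wells and 100% = benzethonium chloride 70 µM positive control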). As to conditions: K562-ABCB6 porphyrin accumulation, 1 h, at 10 µM, stronger effect = higher value.
Chain of ATP-binding cassette sub-family B member 6 (Homo sapiens) (Q9NP58 whole entry, looked up): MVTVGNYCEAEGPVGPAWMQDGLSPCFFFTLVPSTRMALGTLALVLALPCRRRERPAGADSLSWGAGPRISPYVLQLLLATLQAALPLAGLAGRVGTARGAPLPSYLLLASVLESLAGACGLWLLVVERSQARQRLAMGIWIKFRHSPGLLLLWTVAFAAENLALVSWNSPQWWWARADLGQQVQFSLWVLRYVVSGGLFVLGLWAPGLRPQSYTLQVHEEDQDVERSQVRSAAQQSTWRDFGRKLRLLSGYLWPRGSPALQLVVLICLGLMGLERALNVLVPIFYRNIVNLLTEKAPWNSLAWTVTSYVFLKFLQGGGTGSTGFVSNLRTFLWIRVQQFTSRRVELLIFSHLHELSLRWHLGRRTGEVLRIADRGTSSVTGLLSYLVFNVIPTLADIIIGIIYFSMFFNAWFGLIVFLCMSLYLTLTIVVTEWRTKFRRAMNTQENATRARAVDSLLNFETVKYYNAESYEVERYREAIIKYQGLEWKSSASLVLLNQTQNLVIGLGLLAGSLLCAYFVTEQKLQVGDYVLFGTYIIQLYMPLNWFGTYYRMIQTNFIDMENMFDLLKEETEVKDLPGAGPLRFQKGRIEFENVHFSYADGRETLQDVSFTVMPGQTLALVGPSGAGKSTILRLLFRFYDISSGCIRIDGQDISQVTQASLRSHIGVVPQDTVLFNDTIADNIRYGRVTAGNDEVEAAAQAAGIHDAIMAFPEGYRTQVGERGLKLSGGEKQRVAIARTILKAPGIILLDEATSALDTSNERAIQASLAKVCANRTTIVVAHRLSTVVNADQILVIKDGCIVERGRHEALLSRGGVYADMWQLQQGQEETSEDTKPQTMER
Assay [15] is described as follows: promoters of myeloid differentiation in arrested cells, primary screen, cell-based, GFP/MAC1 double positive, flow cytometry, validation set (AID 588685;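 active = differentiation response of at least 50%, scaled between solvent and reference control, from cells with both markers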;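 also: compound exposure lasts four days before antibody staining and flow analysis; 0% = DMSO wells and 100% = 5 µM fulvestrant positive control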). As to conditions: ER-HoxA9 marrow cells, stronger effect = higher value, normalized: vehicle 0, fulvestrant 100.
In assay [16] the target is Beta-2 adrenergic receptor (Homo sapiens) (UniProt P07550). Put plainly: beta2AR agonists driving receptor internalization, pilot screen, cell-based, FAP fluorogen, flow cytometry, validation set (AID 504459;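 active = percent response above 42, roughly 3 SD of non-fluorescent test compounds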;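 also: agonist-driven loss of surface beta2AR via internalization measured by FAP dye flow cytometry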). As to conditions: Am2.2-beta2AR cells, FAP surface receptor flow cytometry; at 10 µM; stronger effect = higher value.
Chain of Beta-2 adrenergic receptor (Homo sapiens) (P07550 whole entry, looked up): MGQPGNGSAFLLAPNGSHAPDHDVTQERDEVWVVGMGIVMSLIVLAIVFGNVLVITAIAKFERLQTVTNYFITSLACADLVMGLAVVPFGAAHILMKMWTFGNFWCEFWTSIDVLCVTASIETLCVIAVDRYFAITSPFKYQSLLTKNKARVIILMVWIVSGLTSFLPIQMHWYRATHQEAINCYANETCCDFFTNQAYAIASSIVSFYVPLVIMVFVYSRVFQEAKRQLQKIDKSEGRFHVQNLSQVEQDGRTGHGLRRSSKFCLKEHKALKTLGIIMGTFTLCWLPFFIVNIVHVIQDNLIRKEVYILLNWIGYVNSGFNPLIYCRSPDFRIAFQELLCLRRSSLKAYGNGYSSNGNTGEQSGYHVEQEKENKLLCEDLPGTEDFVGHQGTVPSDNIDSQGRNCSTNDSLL

Chain of Beta-adrenergic receptor kinase 1 (Homo sapiens) (P25098 whole entry, looked up): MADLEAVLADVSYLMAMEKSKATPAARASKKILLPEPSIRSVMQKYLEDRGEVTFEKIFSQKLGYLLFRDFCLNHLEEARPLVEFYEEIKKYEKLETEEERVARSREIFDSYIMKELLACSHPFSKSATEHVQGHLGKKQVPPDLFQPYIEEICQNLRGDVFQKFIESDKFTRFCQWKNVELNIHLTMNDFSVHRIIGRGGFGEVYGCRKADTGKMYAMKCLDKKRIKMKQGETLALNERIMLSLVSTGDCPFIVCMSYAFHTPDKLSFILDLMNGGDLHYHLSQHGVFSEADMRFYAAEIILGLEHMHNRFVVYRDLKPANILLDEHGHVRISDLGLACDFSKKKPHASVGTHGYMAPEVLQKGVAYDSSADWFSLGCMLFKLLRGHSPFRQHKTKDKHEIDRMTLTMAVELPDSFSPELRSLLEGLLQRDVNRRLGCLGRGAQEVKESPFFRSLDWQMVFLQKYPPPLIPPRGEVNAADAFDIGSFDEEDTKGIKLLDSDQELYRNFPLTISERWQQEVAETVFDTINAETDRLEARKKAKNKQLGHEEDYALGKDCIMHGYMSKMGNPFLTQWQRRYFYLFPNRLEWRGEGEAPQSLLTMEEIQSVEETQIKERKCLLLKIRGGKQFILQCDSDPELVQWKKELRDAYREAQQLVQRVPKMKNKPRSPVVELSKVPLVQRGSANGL
Chain of AP-2 complex subunit beta (Homo sapiens) (P63010 whole entry, looked up, the tested form may be a part, one chain of several): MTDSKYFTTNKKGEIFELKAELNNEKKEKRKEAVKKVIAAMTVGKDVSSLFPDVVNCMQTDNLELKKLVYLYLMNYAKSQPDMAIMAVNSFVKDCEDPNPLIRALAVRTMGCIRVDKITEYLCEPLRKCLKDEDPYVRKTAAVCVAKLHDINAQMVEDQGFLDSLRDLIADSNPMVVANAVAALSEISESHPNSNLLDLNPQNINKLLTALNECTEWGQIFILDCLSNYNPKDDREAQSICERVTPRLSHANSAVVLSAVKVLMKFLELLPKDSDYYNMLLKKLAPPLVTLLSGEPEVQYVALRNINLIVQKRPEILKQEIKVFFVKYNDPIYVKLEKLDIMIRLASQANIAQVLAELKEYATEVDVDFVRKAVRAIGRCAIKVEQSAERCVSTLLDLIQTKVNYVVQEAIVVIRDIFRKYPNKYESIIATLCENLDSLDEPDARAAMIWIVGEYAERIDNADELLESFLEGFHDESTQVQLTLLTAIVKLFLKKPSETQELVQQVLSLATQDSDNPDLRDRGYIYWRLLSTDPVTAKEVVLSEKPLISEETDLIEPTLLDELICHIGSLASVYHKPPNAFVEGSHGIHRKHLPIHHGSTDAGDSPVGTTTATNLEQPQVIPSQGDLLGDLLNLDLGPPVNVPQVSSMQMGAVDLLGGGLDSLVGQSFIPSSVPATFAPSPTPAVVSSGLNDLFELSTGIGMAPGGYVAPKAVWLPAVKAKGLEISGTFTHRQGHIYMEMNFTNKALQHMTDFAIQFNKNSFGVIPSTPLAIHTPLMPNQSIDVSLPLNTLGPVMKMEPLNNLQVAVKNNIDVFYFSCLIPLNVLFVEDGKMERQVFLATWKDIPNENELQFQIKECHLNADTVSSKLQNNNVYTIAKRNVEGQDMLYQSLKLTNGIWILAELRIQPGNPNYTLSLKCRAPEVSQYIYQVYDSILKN
Chain of Integrin beta-1 (Homo sapiens) + Integrin alpha-4 (Homo sapiens) (P05556 whole entry, looked up): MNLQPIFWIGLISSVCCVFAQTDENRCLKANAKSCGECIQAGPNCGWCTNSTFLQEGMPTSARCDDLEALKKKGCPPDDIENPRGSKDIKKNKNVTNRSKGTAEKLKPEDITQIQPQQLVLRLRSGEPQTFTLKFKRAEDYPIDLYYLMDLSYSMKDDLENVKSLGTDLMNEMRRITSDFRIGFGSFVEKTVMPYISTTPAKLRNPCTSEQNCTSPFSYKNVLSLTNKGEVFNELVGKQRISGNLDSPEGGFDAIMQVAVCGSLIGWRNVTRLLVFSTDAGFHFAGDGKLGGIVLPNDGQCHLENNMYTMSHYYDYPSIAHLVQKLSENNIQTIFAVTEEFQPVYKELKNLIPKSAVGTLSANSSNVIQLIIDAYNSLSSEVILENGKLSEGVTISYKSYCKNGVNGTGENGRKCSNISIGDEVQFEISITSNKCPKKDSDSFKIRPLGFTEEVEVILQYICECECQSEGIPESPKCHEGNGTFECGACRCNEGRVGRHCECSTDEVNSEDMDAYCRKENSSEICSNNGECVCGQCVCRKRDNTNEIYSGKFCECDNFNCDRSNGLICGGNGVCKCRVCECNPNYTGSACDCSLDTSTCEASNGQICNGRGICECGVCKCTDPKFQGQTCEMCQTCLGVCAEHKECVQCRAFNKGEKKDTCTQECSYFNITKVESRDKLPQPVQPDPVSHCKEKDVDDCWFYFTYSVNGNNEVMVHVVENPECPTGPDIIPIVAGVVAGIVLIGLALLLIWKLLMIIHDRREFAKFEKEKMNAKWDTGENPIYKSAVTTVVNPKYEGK
Chain of Integrin beta-1 (Homo sapiens) + Integrin alpha-4 (Homo sapiens) (P13612 whole entry, looked up): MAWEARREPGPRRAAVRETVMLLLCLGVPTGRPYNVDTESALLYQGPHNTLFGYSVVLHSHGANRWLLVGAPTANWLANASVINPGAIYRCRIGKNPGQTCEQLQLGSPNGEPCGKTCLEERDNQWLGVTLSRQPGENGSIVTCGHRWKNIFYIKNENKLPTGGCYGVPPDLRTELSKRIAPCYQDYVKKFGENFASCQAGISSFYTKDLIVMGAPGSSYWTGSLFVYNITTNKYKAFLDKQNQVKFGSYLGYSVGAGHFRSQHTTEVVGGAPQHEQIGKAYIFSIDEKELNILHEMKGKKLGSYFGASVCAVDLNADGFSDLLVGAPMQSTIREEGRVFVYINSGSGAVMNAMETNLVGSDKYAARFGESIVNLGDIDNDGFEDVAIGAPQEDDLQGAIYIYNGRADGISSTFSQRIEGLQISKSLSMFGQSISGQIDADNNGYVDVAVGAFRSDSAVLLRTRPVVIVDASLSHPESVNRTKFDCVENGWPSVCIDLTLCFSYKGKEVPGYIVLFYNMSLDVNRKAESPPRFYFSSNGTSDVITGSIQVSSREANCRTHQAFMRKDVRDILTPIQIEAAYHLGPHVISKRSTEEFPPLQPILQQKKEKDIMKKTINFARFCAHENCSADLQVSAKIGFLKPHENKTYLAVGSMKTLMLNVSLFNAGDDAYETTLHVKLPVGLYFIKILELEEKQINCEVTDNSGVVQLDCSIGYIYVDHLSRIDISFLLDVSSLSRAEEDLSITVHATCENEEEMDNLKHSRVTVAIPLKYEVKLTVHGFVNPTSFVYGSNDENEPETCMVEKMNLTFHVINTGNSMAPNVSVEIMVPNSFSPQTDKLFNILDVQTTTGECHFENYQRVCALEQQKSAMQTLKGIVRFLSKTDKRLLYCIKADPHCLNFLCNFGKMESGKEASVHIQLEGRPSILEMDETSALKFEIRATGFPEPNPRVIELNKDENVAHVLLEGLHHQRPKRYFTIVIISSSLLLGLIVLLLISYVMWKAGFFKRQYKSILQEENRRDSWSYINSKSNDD

One may read the inhibition as the relative decrease from the control value, in per cent. Turning to `CC(NC(=O)c1ccc(OC2CCN(Cc3ccccn3)CC2)cc1)c1ccccc1` (centres undefined), the percent of DMSO control GFP in assay [1] was 106% (inactive). In addition, the GFP response vs DMSO in [2] was 102% (inactive); in [4], 99.4% (inactive). Moreover, in assay [3], the percent response of DMSO control was 105% (inactive). Further, the GFP response, % of DMSO in [5] was 100% (inactive). The molecule further had a double positive events in assay [6] of 59.3%. The vesicle binding response in [6] was 110% (inactive). For the same molecule, the inhibition in assay [7] was 14.7% (inactive); in assay [10] it was 32.2% (inactive); in [14] it was 6% (inactive). Moreover, the superoxide response (% of plate) in [8] is 93.3% (inactive). The aptamer binding inhibition in assay [9] is -2% (inactive). In assay [11], the response was -10.2% (inactive). The binding (% of control) in assay [12] was 102% (inactive). Moreover, the efflux inhibition (fraction of control) in [13] was -0.31 (inactive). For the same molecule, the differentiation response in assay [15] is 0% (inactive).
On to `CCOC(=O)Cc1c(C)nc(N)[nH]c1=O`, for which, in assay [1], the percent of DMSO control GFP is 101% (inactive). For the same molecule, the figures for the GFP response vs DMSO in assay [2] and in assay [4] were 95.1% (inactive) and 91.4% (inactive), respectively. In addition, the percent response of DMSO control in assay [3] is 102% (inactive). In assay [5], the GFP response, % of DMSO was 94.3% (inactive). For the same molecule, the double positive events in [6] came to 64.8%. In addition, the vesicle binding response in assay [6] is 276% (inactive). Besides, the values for the inhibition in [7], in [10] and in assay [14] were -1.49% (inactive), -8.2% (inactive) and 15% (inactive), respectively. Further, in assay [9], the aptamer binding inhibition is 3% (inactive). The response is -4.96% (inactive) in [16] and -0.76% (inactive) in assay [11]. Further, the binding (% of control) in assay [12] was 107% (inactive). Moreover, the efflux inhibition (fraction of control) in assay [13] is 0.52 (active). Besides, the differentiation response in assay [15] was 22.7% (inactive).
`C#CCN1C(=O)C(O)(CC(=O)c2ccc(OC)c(OC)c2)c2ccccc21` (centres undefined): the percent of DMSO control GFP in assay [1] is 102% (inactive). Further, the GFP response vs DMSO in assay [2] is 103% (inactive); in assay [4] it was 98% (inactive). Further, the percent response of DMSO control in [3] is 93.1% (inactive). Besides, the GFP response, % of DMSO in assay [5] is 97.6% (inactive). Besides, the double positive events in assay [6] stood at 64.1%. Also, the vesicle binding response in [6] was 315% (inactive). The inhibition is 11% (inactive) in assay [7], -2.48% (inactive) in assay [10] and -4% (inactive) in assay [14]. For the same molecule, in [9], the aptamer binding inhibition is 1% (inactive). Also, the response in assay [16] was -2.19% (inactive); in assay [11], -1.43% (inactive). Further, in assay [12], the binding (% of control) was 104% (inactive). Moreover, the efflux inhibition (fraction of control) in assay [13] was 0.11 (inactive). The differentiation response in assay [15] was 12.9% (inactive).
With `C=C(C)COc1ccc(-c2n[nH]c(C)c2-c2ccc(OC)cc2)c(O)c1`, the percent of DMSO control GFP in [1] was 105% (inactive). The GFP response vs DMSO in assay [2] is 111% (inactive); in assay [4] it was 112% (inactive). Further, the percent response of DMSO control in assay [3] was 95.9% (inactive). Also, in [5], the GFP response, % of DMSO was 87.7% (inactive). Besides, in [6], the double positive events turned out to be 58.9%. In assay [6], the vesicle binding response is 175% (inactive). Besides, the inhibition in assay [7] is -9.57% (inactive); in [14], 10% (inactive). In addition, the superoxide response (% of plate) in [8] is 101% (inactive). Besides, the aptamer binding inhibition in assay [9] is -3% (inactive). Besides, the response in assay [11] was -1.12% (inactive). In addition, the binding (% of control) in [12] is 107% (inactive). For the same molecule, the efflux inhibition (fraction of control) in assay [13] is 0.75 (active). The differentiation response in assay [15] is -9.89% (inactive).
As to `COC(=O)c1[nH]c2ccccc2c1NC(=O)CN1CCN(C/C=C/c2ccccc2)CC1`, the percent of DMSO control GFP in assay [1] is 108% (inactive). The GFP response vs DMSO in [2] is 106% (inactive); in [4] it was 88.3% (inactive). In addition, in assay [3], the percent response of DMSO control was 99.8% (inactive). Besides, in [5], the GFP response, % of DMSO was 96.1% (inactive). Besides, the double positive events in [6] was determined as 55.6%. Also, in [6], the vesicle binding response was 154% (inactive). The inhibition in assay [7] is -42.2% (inactive); in assay [10], 3.15% (inactive); in assay [14], 8% (inactive). In addition, in [8], the superoxide response (% of plate) is 98% (inactive). The aptamer binding inhibition in assay [9] is 0% (inactive). In addition, the response in assay [11] is 3.35% (inactive). The binding (% of control) in assay [12] was 108% (inactive). In addition, the efflux inhibition (fraction of control) in assay [13] was 0.25 (inactive). In [15], the differentiation response is -13.1% (inactive).
